This is an account of results in the antibiotic and cytotoxicity screens of Wong et al. (2023).

The campaign covered roughly 39,000 compounds. About 3,300 (8.5%) were called active. Many of the other results were omitted from the sample, so actives are more common in it than they were.

In the assay the test system is HepG2. In words: cytotoxicity call (relative viability < 0.9). To be noted: 10 µM.
As for `C[C@@H]1CN([C@@H](C)CO)C(=O)CCCn2cc(nn2)CO[C@@H]1CN(C)C(=O)Oc1cccc2ccccc12`, the cytotoxicity call is “inactive”.

As to `CC(C)(C)CC(=O)N1C[C@H]2C[C@@H]1CN2`, the cytotoxicity call is “inactive”.

Turning to `COC(C)(C)CCC[C@H](C)C/C=C/C(C)=C/C(=O)OC(C)C`, the cytotoxicity call is “inactive”. For `CCn1nnnc1N` the value was “inactive”; for `C[C@@]12C(=O)OC(=O)[C@]1(C)[C@H]1CC[C@@H]2O1`, “active”. For `O=C(NC[C@H]1CC[C@@H]2NC[C@@H]2O1)C1CCCC1` the value was “inactive”. Take `CN(C)[C@@H]1C(=O)[C@@H](C(N)=O)C(=O)[C@@]2(O)C(=O)[C@H]3C(=O)c4c(O)ccc(Cl)c4[C@@](C)(O)[C@H]3C[C@@H]12`: the cytotoxicity call was “inactive”. Consider `O=C(NCNC(=O)N[C@H]1C(=O)NC(=O)N1CO)N[C@H]1C(=O)NC(=O)N1CO`, for which the cytotoxicity call was “inactive”. For `CC(=O)O[C@H]1C[C@@H]2CC[C@@H]3[C@H](CC[C@@]4(C)[C@H]3C[C@H]([N+]3(C)CCCCC3)[C@@H]4OC(C)=O)[C@@]2(C)C[C@@H]1[N+]1(C)CCCCC1` the value was “inactive”.

Consider `CCN1C[C@]2(COC)CC[C@H](O)[C@@]34[C@@H]2[C@@H](OC)[C@@H]([C@@H]13)[C@@]1(OC(C)=O)C[C@H](OC)[C@H]2C[C@H]4[C@@H]1[C@@H]2OC(C)=O`, for which the cytotoxicity call is “inactive”. Next, `CN[C@H]1C[C@@H](N)[C@H](O)[C@@H](O[C@@H]2O[C@H](CO)[C@H](O)[C@@H]3O[C@@]4(O[C@H]23)O[C@H]([C@@H](N)CO)[C@H](O)[C@H](O)[C@H]4O)[C@@H]1O`: “inactive”. `COc1ccc2c(c1OC)C(=O)OC2C1c2cc3c(cc2CCN1C)OCO3` (stereo unspecified): the cytotoxicity call is “inactive”. For `Nc1ncccc1CN1CC[C@]2(CC(=O)NC2=O)C1` the value was “inactive”; for `CC=C(C)C(=O)OC1CC(OC(C)=O)C2(C(=O)OC)COC3C2C12COC(O)(C(=O)OC)C2C(C)(C12OC1(C)C1CC2OC2OC=CC21O)C3O` (stereo unspecified), “inactive”; for `Cl.N=C(N)NN`, “inactive”. For `COc1ccc(OC(=O)N(C)C[C@H]2OCc3ccccc3-c3c(n(C)c4ccccc34)C(=O)N([C@@H](C)CO)C[C@@H]2C)cc1` the value was “inactive”; for `Cc1ccc2c(CCN)c(C)n(C)c2c1`, “active”. For `NCC1(c2ccc(Cl)cc2)CC1` the value was “inactive”; for `CO[C@@H]1C[C@@H](C[C@H]2CC[C@H](C)[C@H]([C@@H](C)C(=O)O)O2)O[C@]2(O[C@](C)([C@H]3CC[C@@](C)([C@H]4O[C@@H]([C@H]5O[C@@](O)(CO)[C@H](C)C[C@@H]5C)C[C@@H]4C)O3)C[C@H]2C)[C@@H]1C`, “active”. As for `COc1ccc(C[C@@H](N)c2ccc(C)cn2)cc1OC`, the cytotoxicity call is “inactive”. Next, `O=C1O[C@H]2CN[C@@H]1C2`: “inactive”; `c1cc2c(c(N3CCNCC3)c1)OCCO2`: “inactive”; `C=C(C)C1Cc2c(ccc3c(=O)c4c(oc23)COc2cc(OC)c(OC)cc2-4)O1` (stereo unspecified): “inactive”.

For the molecule `CC(=O)OC1CC(OC2C(O)CC(OC3C(O)CC(OC4CCC5(C)C(CCC6C5CC(O)C5(C)C(C7=CC(=O)OC7)CCC65O)C4)OC3C)OC2C)OC(C)C1OC1OC(CO)C(O)C(O)C1O` (stereo unspecified), the cytotoxicity call is “active”. For `CCN1C[C@]2(C)CC[C@H](O)[C@@]34[C@@H]5C[C@H]6[C@H](O)[C@@H]5[C@](O)(C[C@@H]6OC)[C@](O)([C@@H](OC)[C@H]23)[C@@H]14`, the cytotoxicity call was “inactive”. For `C[C@]12C(=O)OC(=O)[C@]1(C)[C@H]1CC[C@H]2O1` the value was “active”; for `C=C(CCCCCCCCCCCCCCCC)OOC[C@@H](COP(=O)(ON)O[C@@H]1[C@H](O)[C@H](O)[C@@H](OP(=O)(O)ON)[C@H](OP(=O)(O)ON)[C@H]1O)OOC(=C)CC/C=C/C/C=C/C/C=C/C/C=C/CCCCC` (stereo partly specified), “active”; for `COC(=O)C[C@@H]1CC[C@@H]2NC[C@H](O)COC[C@H]2O1`, “inactive”.

On to `CC(C)(O)/C=C/C(=O)[C@](C)(O)[C@H]1[C@H](O)C[C@@]2(C)[C@H]3CC=C4[C@@H](CC(=O)C(=O)C4(C)C)[C@]3(C)C(=O)C[C@]12C`, for which the cytotoxicity call was “active”. As for `Nc1ccc([As](=O)(O)O)cc1`, the cytotoxicity call is “inactive”.

As for `CC1(C)C(=O)C=CC2(C)C1=C(O)C(=O)C1(C)C2CCC2(C)C(c3ccoc3)CC3OC321` (stereo unspecified), the cytotoxicity call was “active”. On to `C[C@H]1O[C@H](C[N+](C)(C)C)C[C@@H]1O`, for which the cytotoxicity call was “inactive”. Next, `Cl.NCC(=O)c1ccccc1`: “inactive”; `O=C(O)CC[N+](=O)[O-]`: “inactive”; `CN[C@@H]1[C@@H](O)[C@@H](O[C@@H]2[C@H](O)[C@@H](O[C@H]3O[C@H]([C@@H](C)O)[C@@H](O)[C@H](O)[C@H]3N)[C@H](N)C[C@@H]2N)OC[C@]1(C)O`: “inactive”. Next, `CCCCCCCCCCCCCC(=O)O[C@@H]1[C@@H](C)[C@@]2(O)[C@@H](C=C(CO)C[C@]3(O)C(=O)C(C)=C[C@@H]23)[C@@H]2C(C)(C)[C@]12OC(C)=O`: “active”. Next, `C[C@@H]1[C@H](O)[C@@H](C)/C=C\C=C/CC\C=C/C=C\C=C/C=C\[C@H](O[C@@H]2O[C@H](C)[C@@H](O)[C@H](N)[C@@H]2O)C[C@@H]2O[C@](O)(C[C@@H](O)[C@H](O)CC[C@@H](O)C[C@@H](O)C[C@@H](O)CC(=O)O[C@H]1C)C[C@H](O)[C@H]2C(=O)O`: “inactive”; `CCC1(O)CC(O)c2c(cc3c(c2O)C(=O)c2c(O)ccc(O)c2C3=O)C1C(=O)OC` (stereo unspecified): “inactive”; `C[C@@H]1CN([C@@H](C)CO)C(=O)CCCn2nncc2CO[C@@H]1CN(C)C(=O)Oc1ccc2ccccc2c1`: “inactive”.

As to `COc1cc2c(cc1O)CCNC2C` (stereo unspecified), the cytotoxicity call was “inactive”. `C[C@@]12NC(=O)CN1CCc1ccccc12`: the cytotoxicity call is “inactive”. For the molecule `CCCCCCCCCCCCCCCC[N+](C)(C)C.[Br-]`, the cytotoxicity call is “active”. For `CC12CCC3C(CC=C4CC(O)CCC43C)C1CCC2=O` (stereo unspecified) the value was “inactive”; for `N/N=C(/N)NO`, “inactive”; for `C[C@@H](N)Cc1ccc2occc2c1`, “inactive”. For `CC1OC(OC2CCC3(C=O)C4CCC5(C)C(C6=CC(=O)OC6)CCC5(O)C4CCC3(O)C2)C(O)C(O)C1O` (stereo unspecified) the value was “active”; for `CO[C@H]1[C@@H](O)C[C@@H](O[C@H]2[C@@H](O)C[C@@H](O[C@H]3[C@@H](O)C[C@@H](O[C@H]4CC[C@@]5(C)[C@@H](CC[C@H]6[C@@H]5C[C@@H](O)[C@@]5(C)[C@H](C7=CC(=O)OC7)CC[C@@]65O)C4)O[C@@H]3C)O[C@@H]2C)O[C@@H]1C`, “active”. `CC(C(O)c1ccccc1)N(C)C` (stereo unspecified): the cytotoxicity call was “inactive”. For `Cc1ccc(N=CN(C)C=Nc2ccc(C)cc2C)c(C)c1` the value was “inactive”. As for `O=c1cccc2n1C[C@@H]1CNC[C@H]2C1`, the cytotoxicity call was “inactive”.

As to `CC(=O)OC1CCC2(C)C(CCC3C2CCC2(C)C(C4=CC(=O)OC4)C(OC(C)=O)CC32O)C1` (stereo unspecified), the cytotoxicity call is “active”.
